Where “and” joins values, the source holds several entries; their conditions need not be identical. Identical values can stand only once. Among all 5,500 compounds or so, about 2,000 (36%) were called active. Roughly 18% stayed inconclusive and do not appear here. No stated cut-off is given here; in the data, active means normalized growth mostly below about 0.91 (no sharp cut-off); inconclusive means no clear call, values can overlap the other calls; inactive means mostly above about 0.92. This is one part of the list.
Experiment: chemical genetic growth profiling, strain panel (AID 1159580);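 further: tested at 20 µM; growth read once vehicle control cultures reached saturation at 30 °C; 1 = growth at the plate median or of vehicle wells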
Settings: S. cerevisiae deletion strains, growth OD

Measured: normalized growth

CN(C)CC/C=C1\c2ccccc2Sc2ccc(Cl)cc21
0.882 (active) and 0.899 (inactive): locus YHR030C, strain SLT2, stronger effect = lower value
0.637 (active) and 0.914 (inactive): locus YJL095W, strain BCK1, stronger effect = lower value
inactive: locus YAL030W, strain snc1, stronger effect = lower value 0.985 | locus YBR171W, strain sec66, stronger effect = lower value 0.984 | locus YBR229C, strain ROT2, stronger effect = lower value 1.01 | locus YCL029C, strain bik1, stronger effect = lower value 1.03 | locus YCL061C, strain MRC1, stronger effect = lower value 0.987 | locus YCL069W, strain vba3, stronger effect = lower value 0.962 | locus YCR088W, strain abp1, stronger effect = lower value 0.971 | locus YDL005C, strain med2, stronger effect = lower value 1.01 | locus YDL035C, strain GPR1, stronger effect = lower value 0.901 | locus YDL040C, strain nat1, stronger effect = lower value 1 | locus YDL101C, strain DUN1, stronger effect = lower value 0.99 | locus YDL185W, strain tfp1, stronger effect = lower value 1.02 | locus YDL192W, strain arf1, stronger effect = lower value 1 | locus YDR001C, strain nth1, stronger effect = lower value 0.996 | locus YDR101C, strain arx1, stronger effect = lower value 0.977 | locus YDR150W, strain NUM1, stronger effect = lower value 1.02 | locus YDR159W, strain sac3, stronger effect = lower value 0.996 | locus YDR162C, strain NBP2, stronger effect = lower value 0.895 | locus YDR297W, strain sur2, stronger effect = lower value 0.975 | locus YDR318W, strain mcm21, stronger effect = lower value 0.982 | locus YDR334W, strain swr1, stronger effect = lower value 0.974 | locus YDR335W, strain msn5, stronger effect = lower value 0.96 | locus YDR392W, strain spt3, stronger effect = lower value 0.995 | locus YDR502C, strain sam2, stronger effect = lower value 0.951 | locus YEL003W, strain gim4, stronger effect = lower value 0.966 | locus YEL037C, strain rad23, stronger effect = lower value 0.983 | locus YEL061C, strain CIN8 (second series), stronger effect = lower value 0.981 | locus YEL061C, strain CIN8, stronger effect = lower value 1 | locus YER016W, strain bim1, stronger effect = lower value 0.953 | locus YER110C, stronger effect = lower value 1.02 | locus YER111C, strain swi4, stronger effect = lower value 0.99 | locus YER155C, strain BEM2 (second series), stronger effect = lower value 1.03 | locus YER155C, strain BEM2, stronger effect = lower value 1.03 | locus YER167W, strain BCK2, stronger effect = lower value 1 | locus YGL078C, strain dbp3, stronger effect = lower value 1.01 | locus YGL086W, strain mad1, stronger effect = lower value 0.942 | locus YGL167C, strain pmr1, stronger effect = lower value 0.997 | locus YGL227W, strain vid30, stronger effect = lower value 0.979 | locus YGL240W, strain doc1, stronger effect = lower value 0.95 | locus YGL248W, strain PDE1, stronger effect = lower value 0.894 | locus YHR079C, strain IRE1 (second series), stronger effect = lower value 1 | locus YHR079C, strain IRE1, stronger effect = lower value 0.93 | locus YHR094C, strain hxt1, stronger effect = lower value 1.02 | locus YHR129C, strain ARP1, stronger effect = lower value 0.994 | locus YHR200W, strain rpn10, stronger effect = lower value 1.02 | locus YIL073C, strain SPO22, stronger effect = lower value 0.961 | locus YIL125W, strain kgd1, stronger effect = lower value 1.01 | locus YIR030C, strain dcg1, stronger effect = lower value 1.01 | locus YJL092W, strain hpr5, stronger effect = lower value 0.972 | locus YJL115W, strain asf1, stronger effect = lower value 0.987 | locus YJL129C, strain trk1, stronger effect = lower value 0.91 | locus YJL134W, strain LCB3, stronger effect = lower value 1.01 | locus YJL154C, strain vps35, stronger effect = lower value 0.99 | locus YJL168C, strain set2, stronger effect = lower value 1.02 | locus YJL187C, strain SWE1 (second series), stronger effect = lower value 0.872
active: locus YAL013W, strain DEP1, stronger effect = lower value 0.907 | locus YAL021C, strain ccr4, stronger effect = lower value 0.696 | locus YAL026C, strain drs2, stronger effect = lower value 0.0729 | locus YBL061C, strain skt5, stronger effect = lower value 0.863 | locus YBR009C, strain hhf1, stronger effect = lower value 0.859 | locus YBR021W, strain FUR4, stronger effect = lower value 0.605 | locus YBR023C, strain chs3, stronger effect = lower value 0.831 | locus YBR231C, strain swc5, stronger effect = lower value 0.676 | locus YBR279W, strain paf1, stronger effect = lower value 0.904 | locus YCL011C, strain gbp2, stronger effect = lower value 0.897 | locus YCL016C, strain dcc1, stronger effect = lower value 0.894 | locus YDL074C, strain BRE1, stronger effect = lower value 0.775 | locus YDL134C, strain PPH21, stronger effect = lower value 0.882 | locus YDR069C, strain doa4, stronger effect = lower value 0.684 | locus YDR137W, strain rgp1, stronger effect = lower value 1.33 [resistant] | locus YDR195W, strain ref2 1.49 [resistant] | locus YDR388W, stronger effect = lower value 0.819 | locus YER015W, strain faa2, stronger effect = lower value 0.668 | locus YFR010W, strain ubp6, stronger effect = lower value 0.706 | locus YGL173C, strain kem1, stronger effect = lower value 0.844 | locus YGL253W, strain hxk2, stronger effect = lower value 0.845 | locus YGR135W, strain pre9, stronger effect = lower value 0.827 | locus YGR229C, strain SMI1, stronger effect = lower value 0.635 | locus YGR252W, strain gcn5, stronger effect = lower value 0.542 | locus YHR013C, strain ard1, stronger effect = lower value 0.637 | locus YHR027C, strain rpn1, stronger effect = lower value 0.679 | locus YHR142W, strain chs7, stronger effect = lower value 0.76 | locus YIL066C, strain RNR3, stronger effect = lower value 0.854 | locus YJL095W, strain BCK1 (second series), stronger effect = lower value 0.628 | locus YJL164C, strain tpk1, stronger effect = lower value 0.878 | locus YJL166W, strain qcr8, stronger effect = lower value 0.877

— PubChem BioAssay AID1159580 (chemical genetic matrix, 2015)
